Laboratory results from PubChem BioAssay AID651820 (National Center for Advancing Translational Sciences (NCATS), 2012).
Among all 340,000 compounds or so, about 12,000 (3.5%) were called active. Entries that show only a call come without a potency. About 18% were inconclusive and are not listed. For the sample, actives were picked, then their nearest neighbours and some compounds at random. Values without a mark were called inactive. Calls follow the shape of the dose curve; as a rule, active = well fitted inhibition curve with a large enough effect; inconclusive = small, poorly fitted or top-dose-only effect, or another doubt; inactive = no such curve, though single readings can be large or run the other way.

test: qHTS Assay for Inhibitors of Hepatitis C Virus (HCV); conditions: Huh7.5.1 HCVcc-Cre infection, luciferase reporter, 44 h; series mostly up to 41.8 µM
Description: Hepatitis C virus (HCV) infects about 200 million people in the world. Many infected people progress to chronic liver disease including cirrhosis with a risk of developing liver cancer. To date, there is no effective vaccine for hepatitis C. Current therapy based on interferon is only effective in about half of the patients and is associated with significant adverse effects. The fraction of people with HCV who can complete a successful treatment is estimated to be no more than 10 percent. Recent development of direct-acting antivirals against HCV, such as protease and polymerase inhibitors, is promising but still requires combination with peginterferon and ribavirin for maximal efficacy. In addition, these agents are associated with high rate of resistance and many have significant side effects. Due to the lack of a culture system for infectious HCV, the search for new HCV drugs has been greatly hampered. […] High-throughput screening (HTS) with an infectious HCV system would cover the complete spectrum of potentially druggable targets in all stages of HCV lifecycle, and would have more biological relevance than other cell-based assays. Moreover, targeting several key processes in the viral life cycle may not only increase antiviral efficacy; more importantly, it may also reduce the capacity of the virus to develop resistance to the compound. The goal of this project is to identify novel HCV inhibitors as new therapies for hepatitis C, using a highly sensitive and specific assay platform which is based on a HCV infectious cell culture system established in the laboratory and adapted for high-throughput HCV drug screen. NIH Chemical Genomics Center [NCGC] NIH Molecular Libraries Probe Centers Network [MLPCN] MLPCN Grant: MH095511 Assay Submitter (PI): Jake Liang, NIDDK
The assay will start with plating 1,000 cells/well in 3 µL volume and culture for 4 h. Then 23 nL of compounds from the library collection will be added to each well, followed by adding 2.5 µL of HCVcc-Cre virus (~ 0.5 moi) and further cultured for 44 h before the luciferase assay. A volume of 4.5 µL luciferase substrates will be added to each well and the plates will be incubated at room temperature for 15 min. and then read for 15 sec. for the luciferase activity

| SMILES | Potency | activity change, negative = inhibition |
| --- | --- | --- |
| Oc1cc2c(cc1CN1CCN(c3ccccc3)CC1)OCO2 | inactive | – |
| COCCN(C(=O)CSCc1ccc(C)cc1)c1c(N)n(CC(C)C)c(=O)[nH]c1=O | inactive | – |
| N#CC1(NC(=O)COC(=O)Cc2n[nH]c(=O)c3ccccc23)CCCCC1 | inactive | – |
| Cc1cccc(N2CCN(Cc3nc(C4CC4)no3)CC2)n1 | inactive | – |
| O=C(NCCc1ccccc1)c1cccc(NC(=O)c2ccccc2)c1 | inactive | – |
| COc1ccccc1/C=C/C(=O)NC(=S)N1CCOCC1 | inactive | – |
| CC1(C)NC(=O)N(CC(=O)N2CCN(S(=O)(=O)c3ccccc3F)CC2)C1=O | inactive | – |
| O=C(c1ccc(Cl)c(S(=O)(=O)N2CCCCC2)c1)N1CCCCCC1 | inactive | – |
| Cn1c(=O)[nH]c(=O)c2c1nc(N1CCN(CCO)CC1)n2CCSc1nc2ccccc2s1 | inactive | – |
| CC(C)CC1(C)NC(=O)N(CC(=O)Nc2ccc3c(c2)OCCO3)C1=O (configuration not stated) | inactive | – |
| COc1ccc(-c2nn(-c3ccccc3)cc2/C=N/Nc2ccccn2)cc1OC | 10 µM (active) | – |
| CCOC(=O)C1CCN(C(=O)CSc2cc(=O)n(C)c3ccccc23)CC1 | inactive | – |
| O=[N+]([O-])c1ccc(C=NN=Cc2ccc([N+](=O)[O-])cc2)cc1 | inactive | – |
| C=CCNc1scc(-c2ccccc2)[n+]1CC=C | inactive | – |
| NC(N)=Nc1nc(-c2ccccc2)c2cc(Cl)ccc2n1 | 11.2 µM (active) | – |
| COc1ccc([C@H]2CC(=O)C=C(/C=C/c3ccccc3)C2)cc1 | inactive | – |
| CN(C)C(CNC(=O)Cc1ccc([N+](=O)[O-])cc1)c1ccccc1 (configuration not stated) | inactive | – |
| Cn1c(=O)cc(SCC(=O)N2CCN(C(=O)c3ccco3)CC2)c2ccccc21 | inactive | – |
| COc1cc(C(=O)NCc2nnc(SCC(=O)c3ccc(Cl)cc3)o2)cc(OC)c1OC | inactive | – |
| COc1ccc(/C=N/NC(=O)c2cccc(C(F)(F)F)c2)cc1 | inactive | – |
| O=C(NC(Nc1nc2ccc([N+](=O)[O-])cc2s1)(C(F)(F)F)C(F)(F)F)c1ccccc1 | 0.562 µM (active) | – |

| SMILES | Potency | activity change, negative = inhibition |
| --- | --- | --- |
| CC/C(=C\c1ccc(Cl)cc1)c1ccncc1 | inactive | – |
| CCN(CC)CCCNC(=O)Cn1cnc2sc(C)c(S(=O)(=O)N3CCN(c4ncccn4)CC3)c2c1=O | inactive | – |
| CC(C)(CCl)C(=O)Nc1ccc(Sc2ccc(F)cc2)cc1 | inactive | – |
| O=C(NCC(c1ccco1)N1CCc2ccccc2C1)c1ccccc1Cl (configuration not stated) | inactive | – |
| CNc1nc(Nc2ccc(C)c(Cl)c2)nc(N)c1[N+](=O)[O-] | 11.2 µM (active) | – |
| COc1cc(/C=C/CNC[C@H]2O[C@@H](n3cnc(C(N)=O)n3)[C@H](O)[C@@H]2O)ccc1O | inactive | – |
| CC(=O)c1cccc(CN2CCC(CO)(Cc3ccccc3)CC2)c1 | inactive | – |
| Cc1nn(-c2ncccn2)c2c1C(=O)CC(C)(C)C2Br (configuration not stated) | inactive | – |
| COCCOC(=O)C1=C(C)N=c2s/c(=C\c3cccs3)c(=O)n2C1c1cccs1 (configuration not stated) | inactive | – |
| C[C@H](O)[C@@H]1C(=O)N2CCc3ccc(N4CCOCC4)cc3[C@@H]2C[C@@H]1N(C)C(=O)C(C)(C)C | – | -22.9% [at 8.37 µM] |
| Oc1ccc2ccccc2c1N=Nc1nccs1 | 8.91 µM (active) | – |
| COc1ccc(Cl)cc1C=CC=NNC(=O)c1ccncc1 | inactive | – |
| COc1ccccc1NC1=NC(c2ccc(Cl)cc2)N=C(N)N1 (configuration not stated) | 10 µM (active) | – |
| Cc1ccc2nc(-c3ccncc3)cc(C(=O)Nc3ccc(OC(F)F)cc3)c2c1 | 8.91 µM (active) | – |
| O=C(c1cn(-c2ccccc2)nc1-c1cccnc1)N1CCN(S(=O)(=O)c2ccccc2F)CC1 | inactive | – |
| O=c1oc(-c2ccco2)nc2sc3c(c12)CCCCC3 | inactive | – |
| O=C(Nc1ccc(F)c([N+](=O)[O-])c1)C1CCCO1 (configuration not stated) | inactive | – |
| CC(=O)C(CC(=O)N1CCCC1)C(=O)Nc1ccc(Cl)cc1 (configuration not stated) | inactive | – |
| Cc1ccc2c(O)c(Cc3ccccc3)c(=O)[nH]c2n1 | inactive | – |
| CCN1CCC(O)(/C=C/c2ccc(C)cc2)C(C(=O)/C=C/c2ccc(C)cc2)C1 (configuration not stated) | 14.1 µM (active) | – |
| Cc1cccc(N2O[C@H]3C=CC2CCCC3)n1 | 25.1 µM (active) | – |

| SMILES | Potency | activity change, negative = inhibition |
| --- | --- | --- |
| O=C1C=C(c2cccc(Cl)c2O)C[C@@H](c2ccc(F)cc2)C1 | inactive | – |
| COCCOC(=O)c1[nH]c2c(c1C)C(=O)CC(c1ccc(OC)cc1)C2 (configuration not stated) | inactive | – |
| CC1CCN(c2c(NCc3ccc(C(=O)NCc4ccccc4)cc3)c(=O)c2=O)CC1 | inactive | – |
| O=C(NCCS(=O)(=O)N1CCN(c2ccccc2)CC1)c1ccco1 | – | 5.8% [at 8.37 µM] |
| CCN(CC)CCNC(=O)Cn1cnc2sc(C)c(S(=O)(=O)N3CCOCC3)c2c1=O | inactive | – |
| O=S(=O)(Nc1ncnc2sccc12)c1cccc(F)c1 | inactive | – |
| O=C(Nc1ccccc1Cl)/C(Cl)=C(\Cl)S(=O)c1ccccc1 (configuration not stated) | 11.2 µM (active) | – |
| CCOc1cc(-c2cc(-c3ccc(OC)cc3)nc(N)c2C#N)ccc1O | inactive | – |
| COc1cccc(CNC(=O)COC(=O)CN2C(=O)NC3(CCCCC3C)C2=O)c1 (configuration not stated) | inactive | – |
| CCOC(=O)c1c(NC(=O)CSc2cn(CC)c3ccccc23)sc2c1CCC2 | inactive | – |
| CCCCNC(=O)C(C)N(CCN(C)C)C(=O)CCCCCN1C(=O)NC(c2ccc(Cl)cc2)C(C(=O)OCc2ccccc2)=C1C (configuration not stated) | 11.2 µM (active) | – |
| O=C(O)C(CCc1ccccn1)c1ccccc1 (configuration not stated) | inactive | – |
| O=C(NC1CCCCCC1)C1CCN(C(=O)c2ccc(Cl)cc2)CC1 | inactive | – |
| CC(C)(C)c1ccc(SCCc2ccncc2)cc1 | 8.91 µM (active) | – |
| O=C(COC(=O)/C=C/c1ccc(OC(F)F)cc1)NC1CCCCC1 | inactive | – |
| COc1ccccc1Cn1c(=S)[nH]c2cc(C(=O)N3CCN(C)CC3)ccc2c1=O | inactive | – |
| COc1cccc(/C=N/Nc2ccc(S(=O)(=O)Nc3ccccc3C(=O)O)cc2[N+](=O)[O-])c1O | inactive | – |
| O=C1CCCC2=C1C(c1ccccc1)n1c(s/c(=C/c3cccc(F)c3)c1=O)=N2 (configuration not stated) | inactive | – |
| COC(=O)c1ccc(CNC(=O)Cn2cc(C)c(=O)[nH]c2=O)cc1 | inactive | – |
| Cc1ccc(NS(=O)(=O)c2ccc(C(=O)NCCCN3CCOCC3)cc2)cc1 | inactive | – |
